# Measurements: PubChem BioAssay (NCATS)
# Records with an inconclusive call do not appear. Activity calls are given as the source filed them. Unless noted, the call rests on the fitted dose curve; in most records, active means well fitted inhibition curve with a large enough effect; inconclusive means small, poorly fitted or top-dose-only effect; inactive means flat fitted curve, though single readings scatter.
# Columns and labels:
# [1] = qHTS for identification of novel therapeutic agents for treatment of microphthalmiaassociated transcription factor (MiT) renal cell carcinoma (RCC) (AID 1963991; calls by dose curve; further: potency means the concentration at half of the fitted maximal effect;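 on z-score: curves scaled with 100% = DMSO viability and 0% = empty wells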); details: CellTiter-Glo, 48 h; for z-score: stronger effect = lower value
# How it was run: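 UOK109/UOK124/UOK145 (TFE3 fusions, three partners); 500 cells/well; MIPE v4.0, 1912 cpds, 11 conc.; 48 h, 37 C; CellTiter-Glo, 15 min RT; lum. Norm.: DMSO 100%, empty 0%.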
# [2] = qHTS profiling for inhibitors of Plasmodium falciparum proliferation (AID 504749); further: nearly all actives have a fitted effect of over 60% in size; further: potency means the concentration at half of the fitted maximal effect;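 on activity, negative = inhibition: 0% = DMSO vehicle and full inhibition = artemisinin control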; details: P. falciparum in erythrocytes, SYBR Green DNA, 72 h
# How it was run: (§1)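 P. falciparum-infected erythrocytes (0.3% parasitemia, 2.5% hematocrit) incubated with compound 72 h at 37 C, 5% CO2. Parasite DNA detected by SYBR Green after lysis, overnight at room temperature; normalised to 0.29 uM artemisinin and DMSO.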
# 3D7 = experiment: as above; details: P. falciparum in erythrocytes, SYBR Green DNA, 72 h; series mostly up to 28.7 µM
# How it was run: as §1
# 7G8 = experiment: as above; details: P. falciparum in erythrocytes, SYBR Green DNA, 72 h; series mostly up to 28.7 µM
# How it was run: as §1
# AA1029 = experiment: as above; details: P. falciparum in erythrocytes, SYBR Green DNA, 72 h; series mostly up to 28.7 µM
# How it was run: as §1
# AS120 = experiment: as above; details: P. falciparum in erythrocytes, SYBR Green DNA, 72 h; series mostly up to 28.7 µM
# How it was run: as §1
# ATS189 = experiment: as above; details: P. falciparum in erythrocytes, SYBR Green DNA, 72 h; series mostly up to 28.7 µM
# How it was run: as §1
# [3] = qHTS drug screen for cell cycle checkpoint inhibitors in PARPi-resistant BRCA-mutant ovarian cancer cell lines. (AID 1963452; calls by dose curve); details: PEO1/OlaR viability, CellTiter-Glo luminescence, 96 h, stronger effect = lower value
# How it was run: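 PEO1, PEO4 and PEO1/OlaR ovarian cancer cells, 600 per well, exposed 96 h at 37C to a dilution series. Viability read by CellTiter-Glo luminescence, normalized to DMSO and empty wells; activity summarized as Z-AUC.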
# [4] = TFE3-RCC UOK109 viability, measured here: UOK109 Z-AUC
# [5] = TFE3-RCC viability, measured here: UOK124 Z-AUC
# [6] = TFE3-RCC viability, measured here: UOK145 Z-AUC
# [7] = at 28.7 µM (top of the series), parasite line A
# [8] = at 28.7 µM (top of the series), parasite line B
compound,measurement,setting,value
Nc1cccc2c1CN(C1CCC(=O)NC1=O)C2=O (configuration not stated),z-score,[1]; [4],0.87
same,z-score,[1]; [5],1.94
same,z-score,[1]; [6],0.731
same,"activity, negative = inhibition",[2]; [7],12.2% (inactive)
same,"activity, negative = inhibition",[2]; [8],5.27% (inactive)
same,Potency,3D7,inactive
same,Potency,7G8,inactive
same,Potency,AA1029,inactive
same,Potency,AS120,inactive
same,Potency,ATS189,inactive
CC(C)c1nc(CN(C)C(=O)N[C@H](C(=O)N[C@@H](Cc2ccccc2)C[C@H](O)[C@H](Cc2ccccc2)NC(=O)OCc2cncs2)C(C)C)cs1,z-score,[1]; [4],-0.114
same,z-score,[1]; [5],-0.388
same,z-score,[1]; [6],0.0556
Cc1cc(=O)c2c(O)c3c(O)cc(=O)c4c3c3c(cc(O)c1c23)C(C)(C)C=4O,Potency,[2]; parasite line A,2510 nM (active)
same,Potency,[2]; parasite line B,1000 nM (active)
same,Potency,3D7,1580 nM (active)
same,Potency,AA1029,1780 nM (active)
same,Potency,AS120,1780 nM (active)
same,Potency,ATS189,1410 nM (active)
Cn1c(NCCN(CCO)CCCc2ccc([N+](=O)[O-])cc2)cc(=O)n(C)c1=O,"activity, negative = inhibition",[2]; [7],6.79% (inactive)
same,"activity, negative = inhibition",[2]; [8],16.9% (inactive)
same,Potency,3D7,inactive
same,Potency,AA1029,inactive
same,Potency,AS120,inactive
same,Potency,ATS189,inactive
CN(C)c1ccc2nc3ccc(=[N+](C)C)cc-3sc2c1,Potency,[2]; parasite line A,44.7 nM (active)
same,Potency,[2]; parasite line B,63.1 nM (active)
same,Potency,3D7,39.8 nM (active)
same,Potency,7G8,2.8 nM (active)
same,Potency,AA1029,79.4 nM (active)
same,Potency,AS120,63.1 nM (active)
same,Potency,ATS189,79.4 nM (active)
Cc1cc(=O)oc2cc(O)ccc12,Z-AUC,[3],0.0735 (inactive)
same,Z-AUC,[3]; measured here: PEO1 parental Z-AUC,0.832
same,Z-AUC,[3]; measured here: PEO4 Z-AUC,0.848
same,Potency,7G8,inactive
same,Potency,AA1029,inactive
CC1=C(C(=O)O)N2C(=O)[C@@H](NC(=O)[C@H](N)C3=CCC=CC3)[C@H]2SC1,z-score,[1]; [4],1.56
same,z-score,[1]; [5],0.465
same,z-score,[1]; [6],0.657
CC[C@]1(O)C[C@H]2CN(CCc3c([nH]c4ccccc34)[C@@](C(=O)OC)(c3cc4c(cc3OC)N(C=O)[C@H]3[C@@](O)(C(=O)OC)[C@H](OC(C)=O)[C@]5(CC)C=CCN6CC[C@]43[C@@H]65)C2)C1,Potency,"[1]; TFE3-RCC UOK109 viability, active = Z-AUC below -0.8 in all three lines",66.2 nM (active)
same,z-score,[1]; [4],-0.827
same,z-score,[1]; [5],-2.28
same,z-score,[1]; [6],-0.98
same,Potency,[2]; parasite line A,2240 nM (active)
same,Potency,7G8,141 nM (active)
same,Potency,AA1029,2510 nM (active)
same,Potency,AS120,3550 nM (active)
C[C@H](Cn1cnc2c(N)ncnc21)OCP(=O)(O)O,z-score,[1]; [4],0.368
same,z-score,[1]; [5],0.295
same,z-score,[1]; [6],0.62
same,"activity, negative = inhibition",[2]; [7],2.65% (inactive)
same,"activity, negative = inhibition",[2]; [8],3.87% (inactive)
same,Potency,3D7,inactive
same,Potency,7G8,inactive
same,Potency,AA1029,inactive
same,Potency,AS120,inactive
same,Potency,ATS189,inactive
Cc1nccn1CC1CCc2c(c3ccccc3n2C)C1=O (configuration not stated),z-score,[1]; [4],0.748
same,z-score,[1]; [5],0.745
same,z-score,[1]; [6],0.411
O=C(CS(=O)Cc1ccco1)NCC=CCOc1cc(CN2CCCCC2)ccn1 (configuration not stated),z-score,[1]; [4],0.673
same,z-score,[1]; [5],0.332
same,z-score,[1]; [6],0.715
same,"activity, negative = inhibition",[2]; [7],3.29% (inactive)
same,"activity, negative = inhibition",[2]; [8],-5.5% (inactive)
same,Potency,3D7,inactive
same,Potency,7G8,inactive
same,Potency,AA1029,inactive
same,Potency,AS120,inactive
same,Potency,ATS189,inactive
N=C(N=C(N)N)N1CCOCC1,"activity, negative = inhibition","[2]; at 12.8 µM (top of the series), parasite line A",-9.52% (inactive)
same,"activity, negative = inhibition","[2]; at 12.8 µM (top of the series), parasite line B",11.1% (inactive)
same,Potency,3D7,inactive
same,Potency,7G8,inactive
same,Potency,AA1029,inactive
same,Potency,ATS189,inactive
O=C(OC1C[C@H]2CC[C@@H](C1)[N+]21CCCC1)C(O)(c1ccccc1)c1ccccc1 (some centres not stated),z-score,[1]; [4],0.286
same,z-score,[1]; [5],0.765
same,z-score,[1]; [6],0.653
same,Potency,7G8,6310 nM (active)
same,Potency,AA1029,2510 nM (active)
